BoNT-A LC inh2 = BoNT/A light chain protease inhibitors, primary screen, biochemical, flow cytometry, MLPCN library | Botulinum neurotoxin type A light chain protease (Clostridium botulinum A str. ATCC 3502) | multiplex microsphere protease substrate cleavage | inhibition, % at 10 µM | hit rate 0.17% among 360,000
Bead autofluor = flagged as autofluorescent in microsphere protease counterscreen; compound autofluorescence counterscreen, microsphere flow cytometry; hits give high values; AID 624483; fluorescence intensity (test concentration not listed); hit rate 3.1% among 360,000; in the data active = fluorescence intensity above about 16000; inconclusive = no clear call, values can overlap the other calls
BoNT F protease = BoNT/F light chain protease inhibitors, primary screen, biochemical, flow cytometry, MLPCN library | Botulinum neurotoxin type F light chain protease (Clostridium botulinum) | Multiplex microsphere protease cleavage assay | inhibition, % at 10 µM | hit rate 0.22% among 360,000 | AID 588497, 2011; in the data active = inhibition above about 35%, passing the limit was not always enough; inconclusive = no clear call, values can overlap the other calls
Anthrax LF prot = Bacillus anthracis LF protease inhibitors, primary screen, biochemical, multiplex microsphere, MLPCN library | Lethal factor (Bacillus anthracis), P15917 | multiplex microsphere protease cleavage assay | inhibition, % at 10 µM | hit rate 0.12% among 360,000
MazF activator = activators of E. coli MazEF toxin-antitoxin RNase, primary screen, biochemical, fluorescence, uHTS | Endoribonuclease toxin MazF (Escherichia coli (strain K12)), P0AE70 | activation, % at 20 µM | FAM/BHQ RNA-DNA oligo cleavage fluorescence, 5 h | hit rate 0.32% among 350,000; in the data active = activation above about 50%
Hits are given with their value; . = inactive; ? = inconclusive; / = no result given. Only some compounds are listed: those with a hit (about 3.6% of all), similar ones and a draw of the others. Rule as the data show it, unless noted: active = inhibition above about 30%; inconclusive = no clear call, values can overlap the other calls; inactive = below that.

SMILES	BoNT-A LC inh2	Bead autofluor	BoNT F protease	Anthrax LF prot	MazF activator
Cc1nc2cc(NC(=O)c3ccco3)ccc2n1C	.	.	.	.	.
O=C(CSc1nnc(-c2ccncc2)o1)N1CCCC1	.	.	.	.	.
CCOC(=O)Cn1nc(-c2ccccc2)ccc1=O	.	23084	.	.	.
Fc1ccc(CNc2ncnc3c2cnn3-c2ccccc2)cc1	.	.	?	.	.
COC(=O)c1ccc(CS(=O)(=O)c2ccc(C)cc2)cc1	?	21233	.	.	.
CCOc1ccc(NC(=O)CSc2nc3ccccc3c(=O)n2CCNC(C)=O)cc1	.	20012	.	.	.
O=[N+]([O-])c1ccc(/C=C/C2=NN(c3ccccc3)C(c3ccco3)C2)cc1 (stereo not given)	57	34435	66	40	.
Cc1cc(C)n2nc(SC(C)C(=O)NC3CCCCC3C)nc2n1 (stereo not given)	/	/	/	/	.
COc1ccc2c(CC(=O)NNC(=O)c3ccc(O)cc3)coc2c1	.	.	.	.	.
COC(=O)[C@]12CCCCC=C1N(Cc1ccco1)C(=O)[C@H](CC(=O)NCc1ccc(C)o1)C2	.	.	.	.	/
CCOC(=O)c1[nH]c(C)c(C(=O)N(C)Cc2ccccc2)c1C	.	18491	.	.	.
COc1ccccc1/C=C/C(=O)OC(C)CN1CCOCC1 (stereo not given)	.	21922	.	.	.
CC/C=C(\NC(C)=O)c1ccccc1	.	.	.	.	.
CCn1c(SCC(=O)N2CCCC2)nc2ccccc2c1=O	.	19212	.	.	.
COc1ccc(CNc2ncnc3sccc23)cc1	.	.	.	.	.
Cc1ccc(C)c(NC(=O)C(C)N2C(=O)c3ccccc3C2=O)c1 (stereo not given)	.	.	.	.	.
CCCOc1cccc(C(=O)N(Cc2ccc(OC)c(OC)c2)C2CCS(=O)(=O)C2)c1 (stereo not given)	.	23243	.	.	.
O=C1NCCCC2c3c(cc(Br)c(O)c3Br)OC12N1CCOCC1 (stereo not given)	.	20273	.	.	.
COc1ccccc1N1CCN(C(=O)CCC(=O)O)CC1	.	.	.	.	.
O=c1c(O)c(-c2cccs2)oc2ccccc12	31	.	.	.	.
CC1CCC2(CC1)Nc1ccccc1C(=O)N2c1ccccc1 (stereo not given)	.	.	.	.	.
O=C(CCn1c(SCC(=O)NCc2ccco2)nc2ccccc2c1=O)NCCc1ccccc1	?	22374	.	.	.
COc1ccc(NC(=O)c2sc(=O)n(Cc3ccccc3C#N)c2C)cc1OC	.	.	.	.	/
OCCN(Cc1ccccc1)Cc1cccc(F)c1	.	20011	.	.	.
CCc1ccc2[nH]c(=O)c(C(c3nnnn3Cc3ccccc3)N3CCOCC3)cc2c1 (stereo not given)	?	21543	.	.	.
SMILES	BoNT-A LC inh2	Bead autofluor	BoNT F protease	Anthrax LF prot	MazF activator
Cc1ccc(SCCNC(=O)CN(c2ccc3c(c2)OCO3)S(C)(=O)=O)cc1	.	.	.	.	.
CC(=O)Nc1cccc(C(=O)OC(C(=O)c2ccc(C)cc2)c2ccccc2)c1 (stereo not given)	.	?	.	.	.
CN1CCc2c(sc3c2C(=O)NC(c2ccco2)N3)C1 (stereo not given)	.	18769	.	.	.
CCCc1nc2cc(CC(=O)OC)ccc2o1	.	24068	.	.	.
COCCCn1c(=O)/c(=C\c2ccccc2OC(F)F)s/c1=C(/C#N)C(=O)N1CCOCC1	.	.	.	.	.
CCOC(=O)CSc1nc2ccccc2c(=O)n1Cc1ccco1	.	.	.	.	.
CC(=O)Nc1nonc1-c1nc2ccccc2n1Cc1ccccc1	.	.	.	.	.
CCCOc1ccc(C(=O)NC(C)C(=O)O)cc1 (stereo not given)	.	21313	.	.	.
O=C(CSc1nnc(Cc2ccccc2)o1)NCc1ccco1	.	21761	.	.	.
Cc1ccc(NC2c3ncccc3C(=O)N2Cc2ccco2)c(C)c1 (stereo not given)	.	.	.	.	.
O=C(NCCCNC(=O)c1ccc(Cl)cc1Cl)c1ccccn1	.	.	.	.	.
CCCc1cc2nnc(SCC(=O)N(C)C3CCCCC3)n2c(N)n1	.	.	.	.	.
CC(C)OCCCNC(=O)[C@H]1N2C(=O)c3ccccc3C2SC1(C)C (stereo not given in full)	.	.	.	.	.
CCNC(=O)C1(c2ccccc2)CCCC1	.	.	.	.	.
COc1cc(C=O)ccc1Oc1nnnn1-c1ccc(C(N)=O)cc1	.	.	.	.	.
NNC(=O)c1nc(-c2ccccc2)n2c1CCCCC2	?	20671	.	.	.
O=c1[nH]c2ccccc2nc1NCCN1CCOCC1	.	.	.	.	.
COc1cc(OC)cc(C(=O)NC(=S)Nc2ccc(Cl)c(C(=O)O)c2)c1	.	24431	.	.	.
CC(C)NC(=O)c1sc2nc(-c3cccs3)cc(-c3cccs3)c2c1N	/	/	/	/	.
C[C@@H]1CN([C@H](C)CO)C(=O)c2cc(C#CC3CCCCC3)cnc2O[C@H]1CN(C)Cc1cccnc1	.	.	.	.	.
CCOC(=O)c1cccnc1SCc1cc(=O)n2ccccc2n1	.	.	.	.	.
CCOC(=O)C(C)Sc1cc(CS(=O)(=O)c2ccccc2)nc(-c2ccccc2)n1 (stereo not given)	?	20917	.	.	.
COc1cccc(CN(C)CCCn2cnc(C(=O)Nc3ccc(C)c(C)c3)n2)c1	.	.	.	.	.
Cc1ccccc1CSCCNS(C)(=O)=O	.	17003	.	.	.
CC(C)C(NC(=O)COc1ccc2ccccc2c1)C(=O)N/N=C/C=C/c1ccccc1 (stereo not given)	.	22567	.	.	.
SMILES	BoNT-A LC inh2	Bead autofluor	BoNT F protease	Anthrax LF prot	MazF activator
O=C(Nc1ccc(Nc2ccccc2)cc1)c1ccc(Cl)c([N+](=O)[O-])c1	.	.	?	.	78
O=C(NCc1ccc(Cl)cc1)c1cc(-c2ccco2)on1	.	.	.	.	.
Cc1cc(C)n(C2CCCCC2OC(=O)CCc2ccccc2)n1 (stereo not given)	?	.	?	33	.
CCn1c(SCC(=O)Nc2ccc(NC(=O)c3ccco3)c(OC)c2)nc2ccccc2c1=O	.	20994	.	.	.
COc1cc(CN2CCN(c3cccc(C)c3C)CC2)cc(Br)c1O	?	23780	.	.	.
COc1cc(OC)c(S(=O)(=O)Nc2ccc(C(=O)O)cc2)cc1S(=O)(=O)Nc1ccc(C(=O)O)cc1	.	.	.	.	.
CCOC(=O)N1CCN(S(=O)(=O)c2ccc(C(=O)Nc3sc4c(c3C(=O)OC)CCN(C)C4)cc2)CC1	.	.	.	.	295
O=C(NCc1ccccn1)c1ccc(Br)s1	.	17043	.	.	.
Cc1ccc2cc(CN(CC3CCCO3)S(=O)(=O)c3ccccc3)c3nnnn3c2c1 (stereo not given)	.	17821	.	.	.

Assay outcomes as filed in PubChem BioAssay.
